A selection: hits, their analogues and other compounds. The true share with any hit is near 2.4%.
D2 antag: antagonizes the human D2 dopamine receptor; P14416; hit rate 2% among 340,000; HEK293 TREx D2 cells, calcium flux, dopamine EC80; inhibition, % at 10 µM; in the data active = inhibition above about 30%; inactive = below that, where a call was filed; also: 0% is about no effect
Target sequence (P14416 whole entry, looked up): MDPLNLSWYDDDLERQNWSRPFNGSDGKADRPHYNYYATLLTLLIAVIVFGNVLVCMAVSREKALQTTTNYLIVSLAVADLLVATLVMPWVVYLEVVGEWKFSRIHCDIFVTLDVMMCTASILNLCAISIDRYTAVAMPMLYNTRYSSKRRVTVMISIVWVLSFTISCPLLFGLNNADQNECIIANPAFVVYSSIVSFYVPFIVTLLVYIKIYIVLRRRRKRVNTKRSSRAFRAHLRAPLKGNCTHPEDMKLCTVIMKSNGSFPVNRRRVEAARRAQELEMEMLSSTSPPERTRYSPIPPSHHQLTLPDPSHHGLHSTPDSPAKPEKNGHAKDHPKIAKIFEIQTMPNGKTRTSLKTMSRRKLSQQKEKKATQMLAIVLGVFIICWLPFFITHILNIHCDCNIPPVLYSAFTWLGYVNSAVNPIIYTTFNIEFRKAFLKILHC
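HEK293 T-REx D2 cells, tet-induced, calcium dye no-wash. Cpd pintool add, 180 s kinetic, then EC80 DA, 180 s kinetic. Ca flux read.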
D2 PAM-1: potentiates the human D2 dopamine receptor allosterically; DiscoveRx D2 beta-arrestin cells, luminescence, 90 min; 100% = 57 uM dopamine signal; potentiation, % (concentration not given with the values); hit rate 0.23% among 360,000; AID 624464; in the data active = potentiation above about 50%; inconclusive = mostly about 30% to 49%
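D2 cells co-treated with compound plus 50 nM dopamine (EC20) for 90 min at 37 deg C to detect potentiation. Beta-arrestin recruitment was read as enzyme-fragment luminescence after 1 h at ambient temperature. Full response was set by 57 uM dopamine.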
D2 PAM-2: positive allosteric modulators of human D2 dopamine receptor; P14416; hit rate 0.34% among 340,000; HEK293 T-REx D2, calcium flux, EC20 dopamine potentiation; potentiation, % at 10 µM;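 active = potentiation over 3 SD above the plate norm, cut at about 30% in these data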; also: 0% is about no effect
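Using a no-wash calcium dye in inducible, force-coupled HEK293 Trex cells expressing D2, we tracked fluorescence each second for 180 s after compound, then for 180 s after EC20 dopamine to detect augmented signalling.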
D2 ag-1: agonists of human D2 dopamine receptor; P14416; HEK293 T-REx D2 cells, calcium flux agonist mode; activation, % at 2 µM; hit rate 0.53% among 340,000; AID 485358;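 active = activation over 3 SD above normal in the single-dose calcium agonist read, cut at about 30% in these data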; also: 0% is about no effect
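Calcium-flux readout, 1 cycle/sec over 180 s following compound pin transfer, in inducible HEK293 Trex D2 cells (force-coupled); dopamine controls included. Positive calcium responses during this window marked compounds as potential agonists.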
D2 ag-2: activates the human D2 dopamine receptor; P14416; DiscoveRx PathHunter D2 beta-arrestin, luminescence, 90 min; 100% = 57 uM dopamine signal; activation, % (no concentration beside the values); hit rate 0.084% among 360,000; in the data active = activation above about 40%; inconclusive = between about 15% and that limit
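Agonist mode: compounds alone added to overnight-plated D2 PathHunter cells for 90 min at 37 C, with 57 uM final dopamine (EC100) defining full response. Beta-arrestin recruitment detected by chemiluminescent reagent, read after 1 h at ambient temperature.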
The depositor's hits bear a star.

How did Cc1ccc(Cl)cc1N1CCN(S(=O)(=O)c2c(C(=O)N3CCOCC3)c(C)n(C)c2C)CC1 do in these assays?
D2 antag: 38*; D2 PAM-1: -13; D2 PAM-2: 15; D2 ag-1: 0; D2 ag-2: 2

Results for COc1ccc(CCNc2ccc(S(=O)(=O)N3CCN(C)CC3)cc2[N+](=O)[O-])cc1 ?
D2 antag: 65*; D2 PAM-1: -5; D2 PAM-2: 3; D2 ag-1: -1; D2 ag-2: -2

How did O=c1nc2s/c(=C\c3ccco3)c(=O)n2nc1Cc1ccc(F)cc1 do in these assays?
D2 antag: 35*; D2 PAM-1: -8; D2 PAM-2: 6; D2 ag-1: 1; D2 ag-2: 0

Results for CCc1ccc(CN(C(=O)c2nc(SC)ncc2Cl)C2CCS(=O)(=O)C2)cc1 (configuration not stated) ?
D2 PAM-2: -12; D2 ag-1: 1

Results for Cc1cc(C)c(C)c(S(=O)(=O)N2CCN(CC(=O)NC(=O)NCc3ccccc3)CC2)c1C ?
D2 antag: -14; D2 PAM-1: -9; D2 PAM-2: 4; D2 ag-1: 0; D2 ag-2: 1

Results for CN1CCN(c2cc(-c3ccccc3)nc3cc(-c4ccc(F)cc4)nn23)CC1 ?
D2 antag: 54*; D2 PAM-1: -38; D2 PAM-2: -21; D2 ag-1: 0; D2 ag-2: -3

Results for COc1cc(N=Nc2c(O)c3ccccc3[nH]c2=O)c(OC)cc1N=Nc1ccccc1 ?
D2 antag: 3; D2 PAM-1: 3; D2 PAM-2: 14; D2 ag-1: 1; D2 ag-2: 2

What do the screens show for `Cc1ccc(CSc2nnc(CS(=O)Cc3ccc(Cl)cc3Cl)n2C)cc1` (configuration not stated)?
D2 antag: -9; D2 PAM-1: 7; D2 PAM-2: 5; D2 ag-1: 0; D2 ag-2: 0

Results for Cc1nnc(SCC(=O)Nc2nc(-c3ccccc3)cs2)n1N ?
D2 antag: -2; D2 PAM-1: 0; D2 PAM-2: 7; D2 ag-1: 0; D2 ag-2: -1

What do the screens show for `O=C1CC(C(=O)Nc2ccccc2)N=C(N2CCOCC2)N1` (configuration not stated)?
D2 antag: -26; D2 PAM-1: -12; D2 PAM-2: 4; D2 ag-1: 0; D2 ag-2: -5

What do the screens show for `Cc1nc2cc(NC(=O)c3cccc(S(C)(=O)=O)c3)ccc2o1`?
D2 antag: 33*; D2 PAM-1: -6; D2 PAM-2: -17; D2 ag-1: 0; D2 ag-2: -1

What do the screens show for `Cc1ccccc1NC(=O)c1ccc([N+](=O)[O-])o1`?
D2 antag: -12; D2 PAM-1: 10; D2 PAM-2: 11; D2 ag-1: -1; D2 ag-2: inconclusive

How did CCOc1ccc(Cc2onc3c2C(=O)CCC3)cc1OCC do in these assays?
D2 antag: 4; D2 PAM-1: -3; D2 PAM-2: -7; D2 ag-1: 4; D2 ag-2: -3

How did CC1C(=O)N2CCCc3cc(NC(=O)C(=O)NCc4ccc5c(c4)OCO5)cc1c32 (configuration not stated) do in these assays?
D2 antag: -6; D2 PAM-1: -2; D2 PAM-2: -5; D2 ag-1: 0; D2 ag-2: -2

Results for O=C(NCC1OCCc2ccccc21)c1cc(COc2ccc(F)cc2Cl)on1 (configuration not stated) ?
D2 antag: 50*; D2 PAM-1: -9; D2 PAM-2: -10; D2 ag-1: 1; D2 ag-2: -3

How did COc1ccc(C2Nc3ccccc3C(=O)N2Cc2ccccc2)cc1CN1CCOCC1 (configuration not stated) do in these assays?
D2 antag: -3; D2 PAM-1: -7; D2 PAM-2: 4; D2 ag-1: 0; D2 ag-2: -3

How did CCOc1ccccc1N1CCN(CC(O)COCc2cccs2)CC1 (configuration not stated) do in these assays?
D2 antag: 68*; D2 PAM-1: -19; D2 PAM-2: -28; D2 ag-1: 8; D2 ag-2: -3

Results for Cc1c(Cl)cccc1NC(=O)CC1SCCNC1=O (configuration not stated) ?
D2 antag: 6; D2 PAM-1: -5; D2 PAM-2: 0; D2 ag-1: 0; D2 ag-2: -2

Results for CCNc1nc(NCC)nc(N/N=C/c2ccc(O)c(O)c2)n1 ?
D2 antag: 44*; D2 PAM-1: 8; D2 PAM-2: 2; D2 ag-1: 0; D2 ag-2: 14

What do the screens show for `CCCCN(C)CCNC(=O)c1cc2c(-c3ccccc3F)nn(C)c2s1`?
D2 antag: 24; D2 PAM-1: -13; D2 PAM-2: -16; D2 ag-1: 32*; D2 ag-2: 3

Results for O=C(CN1c2ccccc2Sc2ccccc21)N/N=C/c1ccc(Cl)cc1 ?
D2 antag: -5; D2 PAM-1: -2; D2 PAM-2: 4; D2 ag-1: 1; D2 ag-2: 5

How did COc1ccccc1NC(=O)Nc1cc(F)ccc1F do in these assays?
D2 antag: 32*; D2 PAM-1: -4; D2 PAM-2: -5; D2 ag-1: 0; D2 ag-2: -2

Results for Cc1nc(Cc2nnc(SCc3nc(N)nc(Nc4ccccc4C)n3)o2)cs1 ?
D2 antag: 0; D2 PAM-1: -13; D2 PAM-2: -6; D2 ag-1: 0; D2 ag-2: -4

What do the screens show for `CC(=O)C(C(C)=O)c1c(Cl)c(O)c(O)c2c(C(=O)c3ccccc3)coc12`?
D2 antag: 3; D2 PAM-1: 103*; D2 PAM-2: -3; D2 ag-1: 0; D2 ag-2: inconclusive

What do the screens show for `O=c1c([N+](=O)[O-])c(NCCN2CCCCCC2)c2ccccc2n1-c1ccccc1`?
D2 antag: 49*; D2 PAM-1: -4; D2 PAM-2: -20; D2 ag-1: 0; D2 ag-2: 2

What do the screens show for `CCN(CC(=O)Nc1cc(Cl)ccc1C)C(=O)COc1cccc2c1OC(C)(C)C2`?
D2 antag: 43*; D2 PAM-1: -30; D2 PAM-2: -22; D2 ag-1: 1; D2 ag-2: -3

What do the screens show for `CCN(Cc1ccccc1)S(=O)(=O)c1ccc(C(=O)Nc2nnc(-c3ccccc3OC)o2)cc1`?
D2 antag: 42*; D2 PAM-1: -1; D2 PAM-2: -2; D2 ag-1: 1; D2 ag-2: 1

What do the screens show for `O=C(COC(=O)/C=C/C(=O)OCC(=O)Nc1ccccc1F)Nc1ccccc1F`?
D2 antag: 9; D2 PAM-1: -16; D2 PAM-2: 0; D2 ag-1: 0; D2 ag-2: 0

What do the screens show for `Cc1ccc(/C=N/c2sc3c(c2C#N)CCC3)o1`?
D2 antag: 9; D2 PAM-1: -17; D2 PAM-2: 8; D2 ag-1: 2; D2 ag-2: -2

Results for COc1cc(C(=O)Nc2ccc(S(=O)(=O)NC(C)(C)C)cc2)cc(OC)c1OC ?
D2 antag: -22; D2 PAM-1: -2; D2 PAM-2: -1; D2 ag-1: 0; D2 ag-2: 1

What do the screens show for `CC12CCC(C(=O)NNC(=O)c3ccc(Br)cc3)(OC1=O)C2(C)C` (configuration not stated)?
D2 PAM-1: -25; D2 ag-2: -4
